# Source: PubChem BioAssay
# An excerpt weighted towards active compounds, which were near 3.4% of everything screened.
# Wnt bcat act – Wnt/beta-catenin pathway activators, primary screen, cell-based, plate reader, single point; Wnt/beta-catenin reporter cell assay, activator; 300,000 tested, 1.2% active; activation, % at 9.35 µM; in the data active = activation above about 30%, passing the limit was not always enough;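 note: 0% = neutral control wells and 100% = positive control wells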
# HIV Env fusion – inhibitors of HIV-1 Env-driven cell-cell fusion, primary screen, HeLa-JRFL effector, CEM21 target cells, luciferase | 360,000 tested, 1.1% active | inhibition, % at 12.3 µM;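 active = mean replicate inhibition score of at least 50 and every replicate individually at or above 50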;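 note: 0% = plate neutral controls and 100% = maraviroc near 300 nM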
# miR122 inh – miR-122 Renilla sensor signal increase in Huh7, primary screen, miR-122 inhibitor project, cell-based, single point, plate reader; Huh7 miR-122 Renilla luciferase sensor, 48 h; neutral wells = 0, positive control = 100; activation (reporter increase), % at 12.5 µM; 340,000 tested, 0.3% active; AID 602342, 2012;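 active = mean replicate activation score at least 90 and every replicate individually at or above 90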;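 note: higher luciferase means less miR-122 activity so hits act as miR-122 inhibitors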
# esBAF inh – Bmi1 luciferase reporter increase in mESCs, primary screen, esBAF inhibitor project, mouse ES cells, Bmi1 luciferase knock-in, single point; reporter increase, % at 12.5 µM; AID 602393, 2012; 350,000 tested, 2% active; 24 h; 100% = twice the neutral-well signal; in the data active = activation above about 40%;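 note: 0% = median of the plate's neutral control wells and 100% = double that signal; a rise in the Bmi1 reporter signal indicates esBAF inhibition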
# MITF TRPM1 HTS – activators of MITF-driven TRPM1 promoter reporter, primary screen, cell-based, SK-MEL-5, luciferase, single point; SK-MEL-5 TRPM1-promoter luciferase, 24 h; % of positive control, neutral wells = 0; activation, % at 12.5 µM; 300,000 tested, 0.75% active; AID 588334, 2011;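 active = mean activation of at least 80% with every replicate also reaching 80%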;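 note: 0% = neutral control wells and 100% = parthenolide positive control wells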
# * = called active by the depositor; i = inactive; · = not tested or not shown; [ ] = remark or other dose.
SMILES,Wnt bcat act,HIV Env fusion,miR122 inh,esBAF inh,MITF TRPM1 HTS
Cc1ccc(S(=O)(=O)N(C)C[C@@H]2Oc3ccc(NS(=O)(=O)c4cccs4)cc3C(=O)N([C@H](C)CO)C[C@H]2C)cc1,·,4.6[16.7 µM],-3.3[16.7 µM],1.2,·
COc1ccccc1NS(=O)(=O)c1ccc2oc(SCc3ccc(C#N)cc3)nc2c1,-3.4,58.2*,·,·,-14.9
C/C(=N\NC(=O)c1ccc(O)cc1)c1cccc(NC(=O)c2ccc(Cl)cc2)c1,25.9,-15.9,-2.3,52.5*,·
CNc1nc(-c2ccc3c(c2)CCN3C(=O)c2ccccc2C)cs1,6.1,-87.6,·,·,148.9*
COc1cccc(C(=O)O/N=C(\N)c2ccc([N+](=O)[O-])cc2)c1,·,-151.1,13.0,55.2*,15.1
COc1cc(/C=N/O)ccc1OCc1ccccc1Cl,14.6,-83.4,15.0,40.3,96.0*
CC1CC(=O)NN=C1c1cccs1 (centres undefined),-0.9,-1.2,-4.1,-3.2,4.6
Cc1ccc(S(=O)(=O)Nc2ccc3c(c2)C(=O)N([C@@H](C)CO)C[C@H](C)[C@@H](CN(C)Cc2ccc(C(F)(F)F)cc2)OCCCC[C@H](C)O3)cc1,·,8.8[16.7 µM],-9.4[16.7 µM],1.2,·
Cc1cccc(N=Nc2c(N)n[nH]c2N)c1,1.6,-2.2,·,8.0,·
Cc1ccc(NC(=O)C2CCN(C(=O)NC3CCCCC3)CC2)cc1Cl,·,-15.7,-6.9,4.8,·
Cc1ccc(O)c(NC(=O)CCC2CCCCC2)c1,·,·,3.1,·,83.9*
O=C(CSc1nnc(C2CC2)n1C1CC1)c1cccs1,3.7,·,·,3.5,-0.4
CC(C)NC(=O)Nc1ccc2c(c1)C(=O)N([C@H](C)CO)C[C@@H](C)[C@H](CN(C)CC1CCCCC1)OCCCC[C@H](C)O2,·,1.1[16.7 µM],-2.1[16.7 µM],-3.3,·
O=C(Nc1cc2c(cc1Br)OCCCO2)c1cccnc1,5.3,-21.1,4.3,-3.6,10.1
Oc1ccc(/C=N/N2CCCCC2)c(O)c1O,-0.9,-3.8,-6.9,-3.9,-6.9
C/C=C/c1cnc2c(c1)C(=O)N([C@@H](C)CO)C[C@H](C)[C@H](CN(C)Cc1ccccc1)O2,·,7.7[16.7 µM],-3.6[16.7 µM],2.7,·
Cc1ccc2nc(NC(=O)CS(=O)(=O)Cc3ccccc3)sc2c1,40.1*,1.4,1.2,5.7,16.1
O=C(Nc1cc(F)ccc1F)N[C@H]1CC[C@H](CCn2cc(C3CC3)nn2)O[C@H]1CO,·,-11.5[16.7 µM],-1.9[16.7 µM],4.6,·
CCCCC1(Cc2ccc(OC)c([N+](=O)[O-])c2)C(=O)N(c2ccccc2)N(c2ccccc2)C1=O,-9.0,118.4*,-6.2,-14.4,-4.1
COc1cccc(CSc2nc3ccccc3[nH]2)c1,59.2*,-43.1,1.6,54.4*,73.7
O=C(CNC(=O)c1cccs1)c1ccc(Br)cc1,27.1,-84.1,0.2,25.9,122.5*
CC(C)c1ccc(/C=C2\SC(N3CCCC3)=NC2=O)cc1,41.4*,12.1,·,·,26.1
CCn1c(NC(=S)Nc2ccccc2)nc2ccccc21,33.0*,i,-6.2,1.0,·
Cc1ccc(S(=O)(=O)Nc2ccc3c(c2)C(=O)N([C@@H](C)CO)C[C@@H](C)[C@H](CN(C)Cc2ccc(C(F)(F)F)cc2)OCCCC[C@@H](C)O3)cc1,·,107.8*[16.7 µM],-15.6[16.7 µM],2.9,·
COc1ccc([C@@H]2[C@@H]3C(=O)N(C(C)(C)C)C(=O)[C@@H]3[C@]3(C)C(=O)N(c4cccc(Cl)c4)C(=O)N23)cc1,-3.1,61.5*,-2.3,1.5,5.6
